This note sets out measurements from PubChem BioAssay (Tox21).

Where “and” joins values, the source holds several entries; their conditions need not be identical. Identical values can stand only once. Records with an inconclusive call do not appear. Where a structure was tested more than once in an assay, its records may differ in their call. Calls of active or inactive are those of the source. Calls come from the whole dose curve; as a rule, active = well fitted inhibition curve with a large enough effect in the repeat runs; inconclusive = weak or mixed curves; inactive = no such curve, though single readings can be large or run the other way.
% is set by controls: 0 for no effect and ±100 for the full control effect; potency is the fitted concentration of half-maximal effect.

Chain of Cytochrome P450 1A2 (Homo sapiens) (P05177 whole entry, looked up): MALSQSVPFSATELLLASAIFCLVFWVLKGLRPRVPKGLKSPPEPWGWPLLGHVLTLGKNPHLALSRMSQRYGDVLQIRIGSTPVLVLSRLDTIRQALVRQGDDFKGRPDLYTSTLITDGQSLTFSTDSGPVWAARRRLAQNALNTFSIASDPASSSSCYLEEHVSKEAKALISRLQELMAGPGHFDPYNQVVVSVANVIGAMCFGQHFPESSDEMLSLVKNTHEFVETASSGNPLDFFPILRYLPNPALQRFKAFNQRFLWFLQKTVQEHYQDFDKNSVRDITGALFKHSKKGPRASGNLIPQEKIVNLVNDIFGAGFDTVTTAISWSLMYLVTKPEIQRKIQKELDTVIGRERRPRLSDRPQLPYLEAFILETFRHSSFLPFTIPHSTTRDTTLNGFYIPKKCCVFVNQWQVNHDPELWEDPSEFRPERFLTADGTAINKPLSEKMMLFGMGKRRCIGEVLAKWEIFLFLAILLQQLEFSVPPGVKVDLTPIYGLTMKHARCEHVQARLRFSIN

The experiment concerns the target Cytochrome P450 1A2 (Homo sapiens) (UniProt P05177). In words: Cytochrome P450 Family 1 Subfamily A Member 2 (CYP1A2) small molecule antagonists: luciferase reporter qHTS assay (AID 1671199). Note: nearly all actives have a fitted effect of over 50% in size. The conditions noted are these: P450-Glo CYP1A2 enzyme, luciferin luminescence, 1 h; series mostly up to 115 µM; activity change, negative = inhibition: at the top concentration. In short, it runs like this: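 Inhibition of CYP1A2 conversion of proluciferin to luciferin, detected by luminescence. Reaction run 1 h at room temperature with NADPH regeneration after brief compound preincubation.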
For `COc1cc(O)c(C(=O)c2ccccc2)cc1S(=O)(=O)O`, the Potency entry is “inactive”.

Take `CC(=O)/C=C/C1=C(C)CCCC1(C)C`: the “activity change, negative = inhibition” value is -7.02% (inactive). On to `CC(=O)c1ccc(S(=O)(=O)NC(=O)NC2CCCCC2)cc1`, for which the Potency entry was “inactive”. Consider `CCOCCO`, for which the “activity change, negative = inhibition” value is -19.7% (inactive). For `CC1(C)O[C@@H]2[C@@H](CO[C@@]3(COS(N)(=O)=O)OC(C)(C)O[C@@H]23)O1`, the Potency entry was “inactive”. As to `NC(=O)c1ccc([N+](=O)[O-])cc1Cl`, the “activity change, negative = inhibition” value is 5.38% [at 53 µM] (inactive). `CC(C)Cc1ccc(C(C)C(=O)O)cc1` (stereo unspecified): the Potency entry is “inactive”. For the compound `CC(C)(C)NCC(O)c1ccc(O)c(CO)c1` (stereo unspecified), the Potency result was “inactive”. Regarding `COCCOCCOC`, the “activity change, negative = inhibition” value was -18% (inactive).

Take `Cc1cccc2ccccc12`: the “activity change, negative = inhibition” value was -25.1% (inactive). On the same count and under the same terms, next, `COc1ccc(O)cc1`: -21.1% [at 53 µM] (inactive). Regarding `COC(=O)c1ccc(C=O)cc1`, the Potency is 42.3 µM (active). On to `CCCCOC(=O)CCCCCCCCC(=O)OCCCC`, for which the “activity change, negative = inhibition” value was 13.6% [at 53 µM] (inactive). Same read-out and setting: next, `C=C(C)OC(C)=O`: -10.2% (inactive). In the case of `CN/C(=C\[N+](=O)[O-])NCCSCc1ccc(CN(C)C)o1`, the Potency result is “inactive and 24.5 µM (active)”.

`CN(C)C=O`: the “activity change, negative = inhibition” value is -2.57% (inactive). Take `C#C[C@]1(O)CC[C@H]2[C@@H]3CCC4=CC(=O)CC[C@@H]4[C@H]3CC[C@@]21CC`: the Potency entry was “inactive”.

As for `NC(=O)OCC(COC(N)=O)c1ccccc1`, the Potency result was “inactive”. Same read-out and setting: next, `Cc1cccc(C)c1O`: 36.1 µM (active).

For `O=C(O)CN(CC(=O)O)CC(=O)O`, the Potency result was “inactive”.

On to `CCn1cc(C(=O)O)c(=O)c2ccc(C)nc21`, for which the Potency entry was “inactive”.
